# Test results reported in PubChem BioAssay (NCI).
# The panel holds about 79,000 compounds, 15% with a hit somewhere; the sample as a whole holds those more often. A number with no mark means an inactive call. Active and inactive are the calls of the source. Cut-off read from the data, not from the text of the source: active = growth inhibition above about 70%; inactive = the rest.
# Key:
# [1] = NCI Yeast Anticancer Drug Screen. Data for the rad52 strain (AID 147);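 note: 0% = growth of vehicle-treated control cultures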; settings: S. cerevisiae rad52 mutant growth inhibition, active compounds read high
# In short: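 Genetically altered yeast (DNA damage repair defect) treated with compound; inhibition calculated relative to vehicle.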
# [2] = NCI Yeast Anticancer Drug Screen. Data for the wt1 strain (AID 149);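 note: 0% = growth of vehicle-treated wt1 cultures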; settings: S. cerevisiae wt1 strain (SPY 50644) growth inhibition, active compounds read high
# In short: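 Readout: yeast growth inhibition, normalised to vehicle controls, in the wt1 strain exposed to test compounds.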
# [3] = NCI Yeast Anticancer Drug Screen. Data for the rad50EPP+ strain (AID 151);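 note: 0% = growth of vehicle-treated control cultures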; settings: S. cerevisiae rad50 mutant strain, active compounds read high
# In short: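 Strain rad50EPP+; compound exposure; % growth inhibition vs vehicle.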
# [4] = NCI Yeast Anticancer Drug Screen. Data for the mgt1 strain (AID 153); settings: S. cerevisiae mgt1 mutant growth inhibition, active compounds read high
# In short: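 Read-out: yeast growth inhibition vs vehicle control. Strain mgt1, drawn from a panel altered in DNA damage repair or cell cycle control.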
# [5] = NCI Yeast Anticancer Drug Screen. Data for the rad50 strain (AID 155);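 note: 0% = growth of vehicle-only cultures of the same strain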; settings: S. cerevisiae rad50 strain growth inhibition, active compounds read high
# In short: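 Compounds were tested on a yeast strain with an engineered DNA damage repair alteration; the reported value is growth inhibition normalised to vehicle treatment.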
# [6] = NCI Yeast Anticancer Drug Screen. Data for the mec2-1 strain (AID 157); settings: S. cerevisiae mec2-1 strain, active compounds read high
# In short: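 Cells of the genetically defined mec2-1 yeast strain are incubated with test compound. Inhibition of growth is calculated against vehicle-treated controls.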
# [7] = NCI Yeast Anticancer Drug Screen. Data for the rad14 strain (AID 159);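 note: 0% = growth of vehicle-treated control cultures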; settings: S. cerevisiae rad14 strain growth inhibition, active compounds read high
# In short: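 Compound-treated yeast with a defined DNA-repair lesion; growth inhibition normalised to vehicle-treated cultures.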
# [8] = NCI Yeast Anticancer Drug Screen. Data for the sgs1 mgt1 strain (AID 161);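 note: 0% = growth of cultures given vehicle only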; settings: S. cerevisiae sgs1 mgt1 strain, active compounds read high
# In short: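 Test agents were incubated with a DNA-repair-mutant yeast strain. Growth was then read and compared against vehicle-treated controls.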
# [9] = NCI Yeast Anticancer Drug Screen. Data for the CLN2oe strain (AID 163);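 note: 0% = growth of vehicle-only control cultures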; settings: S. cerevisiae CLN2oe strain, active compounds read high
# In short: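 Strain altered in cell-cycle control, incubated with compound; growth compared to solvent-treated controls.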
# [10] = NCI Yeast Anticancer Drug Screen. Data for the cln2 rad14 strain (AID 165);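 note: 0% = growth equal to vehicle treated cultures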; settings: S. cerevisiae cln2 rad14 strain, active compounds read high
# In short: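 The screen exposed genetically defined yeast (cln2 rad14) to test compounds and scored growth inhibition relative to vehicle-treated controls.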
# [11] = NCI Yeast Anticancer Drug Screen. Data for the bub3 strain (AID 167); settings: S. cerevisiae bub3 mutant strain, active compounds read high
# In short: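 Growth of a checkpoint-deficient yeast mutant is measured after compound exposure. Values represent inhibition relative to vehicle.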
# [12] = NCI Yeast Anticancer Drug Screen. Data for the wt2 strain (AID 169);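 note: 0% = growth of vehicle-treated yeast cultures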; settings: S. cerevisiae wt2 strain growth inhibition, active compounds read high
# In short: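 Steps: yeast strain treated with compound; growth recorded; inhibition calculated relative to cultures given vehicle alone.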
# [13] = NCI Yeast Anticancer Drug Screen. Data for the mlh1 strain (AID 171);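 note: 0% = growth of vehicle-treated control cultures of the same strain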; settings: S. cerevisiae mlh1 strain growth inhibition, active compounds read high
# In short: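 Yeast screen: mutant strain plus compound, growth scored against vehicle control wells.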
# [14] = NCI Yeast Anticancer Drug Screen. Data for the sgs1 strain (AID 173);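 note: 0% = growth of vehicle-only control cultures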; settings: S. cerevisiae sgs1 mutant, active compounds read high
# In short: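 Inhibition of yeast growth served as the measure. The mutant strain was treated with each compound, and growth was normalised to cultures receiving vehicle alone.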
# [15] = NCI Yeast Anticancer Drug Screen. Data for the mlh1 rad18 strain (AID 175); settings: S. cerevisiae mlh1 rad18 strain growth inhibition, active compounds read high
# In short: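 Compound-treated yeast growth, normalised to vehicle controls. Strain bears defined DNA repair mutations.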
# [16] = NCI Yeast Anticancer Drug Screen. Data for the rad18 strain (AID 177); settings: S. cerevisiae rad18 mutant growth inhibition, active compounds read high
# In short: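 Inhibition values reflect reduced yeast growth compared with vehicle-treated controls, using a strain engineered with a DNA damage repair defect.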
# [17] = at 5.0 µM (retest, dose inferred, filed as 0.5)
# [18] = at 50.0 µM (retest, dose inferred, filed as 5.0)
compound,measurement,setting,value
COc1ccc(N)c2c1C(=O)c1ccccc1C2=O,growth inhibition,[1]; at 1.2 µM,6%
same,growth inhibition,[1]; at 3.7 µM,11%
same,growth inhibition,[1]; at 11.0 µM,46%
same,growth inhibition,[1]; at 33.0 µM,90% (active)
same,growth inhibition,[1]; at 100.0 µM,96% (active)
same,growth inhibition,[2]; at 1.2 µM,0%
same,growth inhibition,[2]; at 3.7 µM,11%
same,growth inhibition,[2]; at 11.0 µM,14%
same,growth inhibition,[2]; at 33.0 µM,47%
same,growth inhibition,[2]; at 100.0 µM,94% (active)
same,growth inhibition,[3]; at 1.2 µM,9%
same,growth inhibition,[3]; at 3.7 µM,26%
same,growth inhibition,[3]; at 11.0 µM,59%
same,growth inhibition,[3]; at 33.0 µM,93% (active)
same,growth inhibition,[3]; at 100.0 µM,97% (active)
same,growth inhibition,[4]; at 1.2 µM,3%
same,growth inhibition,[4]; at 3.7 µM,-3%
same,growth inhibition,[4]; at 11.0 µM,8%
same,growth inhibition,[4]; at 33.0 µM,39%
same,growth inhibition,[4]; at 100.0 µM,93% (active)
same,growth inhibition,[5]; at 1.2 µM,7%
same,growth inhibition,[5]; at 3.7 µM,8%
same,growth inhibition,[5]; [17],30%
same,growth inhibition,[5]; at 11.0 µM,35%
same,growth inhibition,[5]; at 33.0 µM,89% (active)
same,growth inhibition,[5]; [18],39%
same,growth inhibition,[5]; at 50.0 µM,60.2%
same,growth inhibition,[5]; at 100.0 µM,96% (active)
same,growth inhibition,[6]; at 1.2 µM,-9%
same,growth inhibition,[6]; at 3.7 µM,0%
same,growth inhibition,[6]; [17],47%
same,growth inhibition,[6]; at 11.0 µM,12%
same,growth inhibition,[6]; at 33.0 µM,40%
same,growth inhibition,[6]; [18],56%
same,growth inhibition,[6]; at 50.0 µM,32.1%
same,growth inhibition,[6]; at 100.0 µM,81% (active)
same,growth inhibition,[7]; at 1.2 µM,-6%
same,growth inhibition,[7]; at 3.7 µM,-23%
same,growth inhibition,[7]; at 11.0 µM,2%
same,growth inhibition,[7]; at 33.0 µM,29%
same,growth inhibition,[7]; at 100.0 µM,93% (active)
same,growth inhibition,[8]; [17],-15%
same,growth inhibition,[8]; [18],79% (active)
same,growth inhibition,[8]; at 50.0 µM,62.5%
same,growth inhibition,[9]; at 1.2 µM,-2%
same,growth inhibition,[9]; at 3.7 µM,6%
same,growth inhibition,[9]; at 11.0 µM,17%
same,growth inhibition,[9]; at 33.0 µM,34%
same,growth inhibition,[9]; at 100.0 µM,89% (active)
same,growth inhibition,[10]; [17],62%
same,growth inhibition,[10]; [18],71% (active)
same,growth inhibition,[10]; at 50.0 µM,32.5%
same,growth inhibition,[11]; at 1.2 µM,-25%
same,growth inhibition,[11]; at 3.7 µM,-24%
same,growth inhibition,[11]; [17],41%
same,growth inhibition,[11]; at 11.0 µM,-32%
same,growth inhibition,[11]; at 33.0 µM,19%
same,growth inhibition,[11]; [18],72% (active)
same,growth inhibition,[11]; at 50.0 µM,49%
same,growth inhibition,[11]; at 100.0 µM,93% (active)
same,growth inhibition,[12]; at 1.2 µM,-11%
same,growth inhibition,[12]; at 3.7 µM,-11%
same,growth inhibition,[12]; at 11.0 µM,-6%
same,growth inhibition,[12]; at 33.0 µM,42%
same,growth inhibition,[12]; at 100.0 µM,93% (active)
same,growth inhibition,[13]; at 1.2 µM,-5%
same,growth inhibition,[13]; at 3.7 µM,-9%
same,growth inhibition,[13]; at 11.0 µM,1%
same,growth inhibition,[13]; at 33.0 µM,46%
same,growth inhibition,[13]; at 100.0 µM,94% (active)
same,growth inhibition,[14]; at 1.2 µM,-6%
same,growth inhibition,[14]; at 3.7 µM,-6%
same,growth inhibition,[14]; at 11.0 µM,6%
same,growth inhibition,[14]; at 33.0 µM,68%
same,growth inhibition,[14]; at 100.0 µM,96% (active)
same,growth inhibition,[15]; [17],27%
same,growth inhibition,[15]; [18],40%
same,growth inhibition,[15]; at 50.0 µM,77.5% (active)
same,growth inhibition,[16]; at 1.2 µM,-20%
same,growth inhibition,[16]; at 3.7 µM,-12%
same,growth inhibition,[16]; at 11.0 µM,-10%
same,growth inhibition,[16]; at 33.0 µM,54%
same,growth inhibition,[16]; at 100.0 µM,93% (active)
